The record followed here is PubChem BioAssay.

Where “and” joins values, the source holds several entries; their conditions need not be identical. Equal values may be shown once. Calls of active or inactive are those of the source.

Assay [1] in a line: small molecules captured by biotinylated probe aFSTL3 – biochemical, small-molecule microarray, fluorescence 635/667, stem cell growth factor project, primary screen (AID 1064).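 Also: measures binding of the biotinylated anti-FSTL3 antibody to printed compounds.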 The note with it: higher = more signal.
A short description of assay [2]: binders from COS7 lysate, DM2A8 probe, primary screen, torsin A project, cell lysate, small-molecule microarray, fluorescence 635/667 (AID 1065). The note with it: higher = more signal, COS7 lysate expressing mutant human TOR1A.
The nature of assay [3]: small molecules captured by biotinylated probe aFGF2 – biochemical, small-molecule microarray, fluorescence 635/667, stem cell growth factor project, primary screen (AID 1067).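 Also: measures binding of biotinylated aFGF2 protein to printed compounds on slides; z-score merges feature fluorescence and signal-to-noise across triplicate slides.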 The note with it: higher = more signal.
Assay [4] in a line: small molecules captured by biotinylated probe aFGF10 – biochemical, small-molecule microarray, fluorescence 635/667, stem cell growth factor project, primary screen (AID 1071).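 Also: score merges 667 nm spot intensity and signal to noise from triplicate slides.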 The note with it: higher = more signal.
For assay [5], the target named is Neurogenic locus notch homolog protein 2 (Homo sapiens) (UniProt Q04721). Put plainly: small molecules binding Notch2 protein – biochemical, small-molecule microarray, 635 nm fluorescence, stem cell growth factors, primary screen (AID 1073). To be noted: higher = more signal.
The target of assay [6] is Pro-neuregulin-1, membrane-bound isoform (Homo sapiens) (UniProt Q02297). Put plainly: small molecules binding neuregulin-1 protein – biochemical, small-molecule microarray, fluorescence 635/667, psychiatric disease protein project, primary screen (AID 1075).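 Also: score combines 667 nm spot fluorescence with signal to noise.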 The note with it: NRG1 binding, 635 nm fluorescence, higher = more signal.
Assay [7] has as its system Neuregulin-1 EGF-like domain. Put plainly: small molecules binding NRG1 EGF domain – biochemical, small-molecule microarray, 635 nm fluorescence, primary screen (AID 1081).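 Also: binding of the protein to compounds printed on small-molecule microarray slides.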 The note with it: higher = more signal.
A short description of assay [8]: FRG1 expression reporter modulators in myotubes – cell-based, C2C12 myotubes, firefly/Renilla luciferase, luminescence, FRG1 inhibition for FSHD, primary screen (AID 1084). To be noted: FRG1 promoter luciferase, higher = more signal, called active from +8 up or from −8 down.
Assay [9] is described as follows: small molecules captured by biotinylated probe aFST – biochemical, small-molecule microarray, fluorescence 635/667, stem cell growth factor project, primary screen (AID 1086).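 Also: score merges 667 nm fluorescence with signal-to-noise of each printed compound spot.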 To be noted: higher = more signal.
The nature of assay [10]: binders of probe aHhip on microarray, primary screen, stem cell growth factor project, biochemical, small-molecule microarray, fluorescence 635/667 (AID 1087).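 Also: score merges spot fluorescence at 667nm with spot signal to noise ratio.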 The note with it: higher = more signal.
In assay [11] the test system is PRMT1 (protein arginine N-methyltransferase 1). The assay can be described thus: small molecules binding arginine methyltransferase PRMT1 – biochemical, small-molecule microarray, 635 nm fluorescence, primary screen (AID 1088).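 Also: binding of Prmt1 protein to compounds spotted on small-molecule microarray slides.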 The note with it: higher = more signal.
Assay [12] can be described thus: growth effects on S. cerevisiae YJM789 – YJM789 clinical isolate, OD600, 24 h, basal, primary screen (AID 1089).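 Also: growth of clinical yeast isolate S. cerevisiae YJM 789 seeded 1000 cells per well; test concentration not given here.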 The note with it: higher = more signal, called active from +8 up or from −8 down.
Assay [13] is described as follows: S. pombe growth modifiers, basal conditions – strain 972, OD600, 24 h, no modulator, primary screen (AID 1090).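 Also: basal condition with compound alone and no growth modifier present; test concentration not given here.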 To be noted: S. pombe 972 growth, higher = more signal, called active from +8 up or from −8 down.
A short description of assay [14]: budding yeast growth modifiers under rapamycin – strain BY4716, OD600, 96 h, primary screen (AID 1091). Also: test concentration not given here. To be noted: S. cerevisiae BY4716 + rapamycin, higher = more signal, called active from +8 up or from −8 down.
The target in assay [15] is Torsin-1A-interacting protein 2 (Homo sapiens) (UniProt Q8NFQ8). The assay can be described thus: small molecules binding lysate-expressed LULL1 – cell lysate, human LULL1 lysate, 635/667 nm fluorescence, primary screen (AID 1092).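 Also: probe is lysate of COS7 cells overexpressing human LULL1; score merges per-feature 667 nm fluorescence with signal-to-noise.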 To be noted: small-molecule microarray, hLULL1 lysate binding, 635 nm fluorescence; higher = more signal.
A short description of assay [16]: optical density change of DRC41 E. coli – strain DRC41, OD650, 24 h, E. coli filamentation project, primary screen (AID 1093).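 Also: MC1000 strain lacking acrAB efflux and sulA so SOS filamentation is blocked; test concentration not given here.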 To be noted: E. coli DRC41 growth, higher = more signal, called active from +8 up or from −8 down.
A short description of assay [17]: probe aLefty2 binding to arrayed compounds – biochemical, biotinylated probe, 635/667 nm fluorescence, primary screen (AID 1094).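 Also: score merges spot fluorescence near 667 nm with spot signal-to-noise ratio.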 To be noted: small-molecule microarray, higher = more signal.
The subject of assay [18] is Noggin (protein binding on small-molecule microarray). The assay can be described thus: small molecules binding Noggin protein – biochemical, 635/667 nm fluorescence, primary screen (AID 1095).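 Also: score merges 667 nm feature fluorescence with signal to noise over triplicate slides.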 To be noted: 635 nm fluorescence, higher = more signal.
Assay [19] addresses Neurogenic locus notch homolog protein 3 (Homo sapiens) (UniProt Q9UM47). Put plainly: small molecules binding NOTCH3 protein – biochemical, 635/667 nm fluorescence, primary screen (AID 1096). The note with it: small-molecule microarray, 635 nm fluorescence, higher = more signal.
A short description of assay [20]: probe aEGFR binding to arrayed compounds – biochemical, biotinylated probe, 635/667 nm fluorescence, primary screen (AID 1097).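 Also: probe is a biotinylated anti-EGFR antibody binding compounds printed on slides; score combines fluorescence near 667 nm and signal to noise of each spot.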 The note with it: small-molecule microarray, higher = more signal.

Sequence of Neurogenic locus notch homolog protein 3 (Homo sapiens) (Q9UM47 whole entry, looked up): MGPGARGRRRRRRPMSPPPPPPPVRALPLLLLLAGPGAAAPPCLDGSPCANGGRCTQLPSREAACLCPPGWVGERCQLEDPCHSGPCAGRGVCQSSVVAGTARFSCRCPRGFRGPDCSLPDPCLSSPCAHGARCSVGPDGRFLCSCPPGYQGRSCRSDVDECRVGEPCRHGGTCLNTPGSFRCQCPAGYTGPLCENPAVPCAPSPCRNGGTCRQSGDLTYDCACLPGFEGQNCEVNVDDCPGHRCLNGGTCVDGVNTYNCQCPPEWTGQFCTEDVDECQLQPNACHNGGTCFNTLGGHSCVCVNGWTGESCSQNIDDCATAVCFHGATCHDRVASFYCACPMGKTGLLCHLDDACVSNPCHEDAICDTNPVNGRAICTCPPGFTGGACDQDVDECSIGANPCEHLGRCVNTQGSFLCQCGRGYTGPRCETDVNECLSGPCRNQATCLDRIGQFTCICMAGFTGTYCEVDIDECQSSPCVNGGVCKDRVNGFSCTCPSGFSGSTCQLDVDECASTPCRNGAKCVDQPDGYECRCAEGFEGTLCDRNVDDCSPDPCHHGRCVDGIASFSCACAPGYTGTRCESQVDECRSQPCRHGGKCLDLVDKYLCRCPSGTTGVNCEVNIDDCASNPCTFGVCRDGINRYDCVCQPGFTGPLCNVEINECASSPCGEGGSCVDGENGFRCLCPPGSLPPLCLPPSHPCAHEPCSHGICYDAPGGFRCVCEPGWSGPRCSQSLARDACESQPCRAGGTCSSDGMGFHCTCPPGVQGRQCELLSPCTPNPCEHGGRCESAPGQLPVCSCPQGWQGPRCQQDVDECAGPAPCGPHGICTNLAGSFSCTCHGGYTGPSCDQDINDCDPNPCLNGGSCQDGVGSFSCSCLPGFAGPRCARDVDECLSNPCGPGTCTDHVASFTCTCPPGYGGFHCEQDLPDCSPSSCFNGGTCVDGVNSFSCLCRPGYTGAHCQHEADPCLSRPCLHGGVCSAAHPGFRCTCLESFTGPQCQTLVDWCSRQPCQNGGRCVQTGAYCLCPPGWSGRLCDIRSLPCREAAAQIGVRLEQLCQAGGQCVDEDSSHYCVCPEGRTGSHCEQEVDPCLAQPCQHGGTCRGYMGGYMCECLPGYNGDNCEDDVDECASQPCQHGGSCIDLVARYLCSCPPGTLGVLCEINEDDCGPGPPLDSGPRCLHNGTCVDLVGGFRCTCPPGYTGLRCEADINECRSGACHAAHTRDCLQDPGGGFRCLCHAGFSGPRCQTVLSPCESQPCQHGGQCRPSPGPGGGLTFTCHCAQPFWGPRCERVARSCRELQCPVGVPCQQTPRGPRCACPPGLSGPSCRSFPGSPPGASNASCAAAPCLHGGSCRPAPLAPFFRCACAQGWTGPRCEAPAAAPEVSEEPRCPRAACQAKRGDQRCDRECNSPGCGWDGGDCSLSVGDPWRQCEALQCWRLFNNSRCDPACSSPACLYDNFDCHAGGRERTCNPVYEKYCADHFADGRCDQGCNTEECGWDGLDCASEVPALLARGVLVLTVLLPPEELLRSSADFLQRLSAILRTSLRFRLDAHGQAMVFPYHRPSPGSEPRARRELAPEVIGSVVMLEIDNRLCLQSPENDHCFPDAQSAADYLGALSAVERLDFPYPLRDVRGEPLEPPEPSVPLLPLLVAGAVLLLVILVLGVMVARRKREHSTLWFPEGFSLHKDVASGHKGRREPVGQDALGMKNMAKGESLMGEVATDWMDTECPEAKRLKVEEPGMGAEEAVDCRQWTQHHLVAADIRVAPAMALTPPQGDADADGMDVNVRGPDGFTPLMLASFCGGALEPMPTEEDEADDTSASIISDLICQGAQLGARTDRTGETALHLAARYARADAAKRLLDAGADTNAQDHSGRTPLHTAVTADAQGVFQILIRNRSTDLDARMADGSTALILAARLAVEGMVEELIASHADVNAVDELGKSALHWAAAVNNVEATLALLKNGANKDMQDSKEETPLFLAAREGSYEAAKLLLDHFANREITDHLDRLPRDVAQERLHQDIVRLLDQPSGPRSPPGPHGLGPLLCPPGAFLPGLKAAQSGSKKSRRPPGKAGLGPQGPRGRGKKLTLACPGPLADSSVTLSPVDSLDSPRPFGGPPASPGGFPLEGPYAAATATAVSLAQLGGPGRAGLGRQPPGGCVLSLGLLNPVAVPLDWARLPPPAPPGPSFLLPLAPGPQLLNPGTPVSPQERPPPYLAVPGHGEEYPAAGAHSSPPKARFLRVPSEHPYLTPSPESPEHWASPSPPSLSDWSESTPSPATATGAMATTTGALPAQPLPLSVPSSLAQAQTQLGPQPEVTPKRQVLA
Sequence of Neurogenic locus notch homolog protein 2 (Homo sapiens) (Q04721 whole entry, looked up, canonical isoform): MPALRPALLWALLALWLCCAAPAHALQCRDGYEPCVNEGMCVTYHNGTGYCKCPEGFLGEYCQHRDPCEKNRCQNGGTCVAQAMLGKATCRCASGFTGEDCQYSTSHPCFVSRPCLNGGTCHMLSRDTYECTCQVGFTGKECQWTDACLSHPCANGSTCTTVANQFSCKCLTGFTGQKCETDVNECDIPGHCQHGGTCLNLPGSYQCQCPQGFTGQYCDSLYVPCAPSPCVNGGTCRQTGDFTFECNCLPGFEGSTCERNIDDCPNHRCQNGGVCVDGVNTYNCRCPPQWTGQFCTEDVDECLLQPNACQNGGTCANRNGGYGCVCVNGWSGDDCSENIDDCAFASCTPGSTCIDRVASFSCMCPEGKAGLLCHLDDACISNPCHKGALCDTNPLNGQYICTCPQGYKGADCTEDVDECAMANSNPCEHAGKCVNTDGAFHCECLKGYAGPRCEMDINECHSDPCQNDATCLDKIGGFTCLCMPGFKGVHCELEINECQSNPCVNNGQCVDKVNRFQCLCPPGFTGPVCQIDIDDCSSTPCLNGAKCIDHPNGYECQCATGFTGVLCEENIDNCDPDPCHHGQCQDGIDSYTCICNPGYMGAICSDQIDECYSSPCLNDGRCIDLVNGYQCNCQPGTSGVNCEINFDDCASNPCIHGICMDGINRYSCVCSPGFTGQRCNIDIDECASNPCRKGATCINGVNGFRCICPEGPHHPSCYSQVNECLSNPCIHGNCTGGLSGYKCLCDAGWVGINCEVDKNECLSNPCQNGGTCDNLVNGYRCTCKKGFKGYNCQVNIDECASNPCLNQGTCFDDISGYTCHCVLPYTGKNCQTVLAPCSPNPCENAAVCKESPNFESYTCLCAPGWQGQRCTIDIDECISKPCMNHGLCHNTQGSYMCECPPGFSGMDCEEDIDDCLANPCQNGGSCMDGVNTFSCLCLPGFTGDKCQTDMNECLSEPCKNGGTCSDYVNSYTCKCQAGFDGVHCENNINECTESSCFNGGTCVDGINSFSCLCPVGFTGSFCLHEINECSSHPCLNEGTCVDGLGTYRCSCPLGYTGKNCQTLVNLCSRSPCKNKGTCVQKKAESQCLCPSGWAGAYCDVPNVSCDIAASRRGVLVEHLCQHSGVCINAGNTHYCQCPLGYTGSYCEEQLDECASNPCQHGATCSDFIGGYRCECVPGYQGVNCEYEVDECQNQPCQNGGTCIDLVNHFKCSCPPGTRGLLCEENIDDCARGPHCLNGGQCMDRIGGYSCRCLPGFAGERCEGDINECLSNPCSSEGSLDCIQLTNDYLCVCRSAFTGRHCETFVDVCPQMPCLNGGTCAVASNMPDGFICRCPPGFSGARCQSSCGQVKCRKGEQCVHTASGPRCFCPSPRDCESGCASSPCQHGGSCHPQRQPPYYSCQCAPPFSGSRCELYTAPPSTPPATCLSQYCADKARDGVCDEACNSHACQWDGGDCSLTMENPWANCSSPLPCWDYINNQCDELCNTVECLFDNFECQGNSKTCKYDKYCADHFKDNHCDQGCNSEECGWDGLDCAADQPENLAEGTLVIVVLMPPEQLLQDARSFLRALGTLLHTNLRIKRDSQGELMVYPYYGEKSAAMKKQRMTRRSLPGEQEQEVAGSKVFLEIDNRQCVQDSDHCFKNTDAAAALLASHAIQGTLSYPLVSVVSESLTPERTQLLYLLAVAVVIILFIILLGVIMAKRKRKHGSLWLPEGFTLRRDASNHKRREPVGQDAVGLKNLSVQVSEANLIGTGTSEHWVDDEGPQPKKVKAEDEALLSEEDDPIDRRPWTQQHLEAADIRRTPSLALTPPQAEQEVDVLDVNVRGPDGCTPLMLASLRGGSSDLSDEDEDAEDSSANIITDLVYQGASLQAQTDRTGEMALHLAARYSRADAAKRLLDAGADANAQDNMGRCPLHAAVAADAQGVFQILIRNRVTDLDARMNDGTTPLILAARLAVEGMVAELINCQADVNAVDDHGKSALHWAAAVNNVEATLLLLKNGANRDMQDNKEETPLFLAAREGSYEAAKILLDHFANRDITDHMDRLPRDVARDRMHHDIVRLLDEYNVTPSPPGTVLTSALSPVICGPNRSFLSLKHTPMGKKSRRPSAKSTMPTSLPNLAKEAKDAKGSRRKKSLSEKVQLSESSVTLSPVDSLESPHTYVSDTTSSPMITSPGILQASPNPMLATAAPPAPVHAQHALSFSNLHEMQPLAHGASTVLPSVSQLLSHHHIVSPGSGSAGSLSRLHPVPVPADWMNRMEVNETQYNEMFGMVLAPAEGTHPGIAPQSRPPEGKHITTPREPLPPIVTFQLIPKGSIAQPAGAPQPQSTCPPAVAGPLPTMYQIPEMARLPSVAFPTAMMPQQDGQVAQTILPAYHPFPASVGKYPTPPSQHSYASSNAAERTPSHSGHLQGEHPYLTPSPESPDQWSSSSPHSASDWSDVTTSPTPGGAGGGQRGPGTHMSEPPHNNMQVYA

With `CCOC(=O)CCN1C(=O)[C@H]2[C@H]3[C@H](O)[C@H](O)CC(=NNC(=O)OCC)[C@@H]3CC[C@H]2C1=O`, the composite z-score was -0.144 in assay [1]; 0.303 in assay [2]; -0.0459 in assay [3]; 0.348 in assay [4]; 0.708 in assay [5]; -0.388 in assay [6]. Also, the composite z-score was -0.0801 in [7]; 0.62 in assay [9]; -0.0994 in [10]; 0.763 in assay [11]; 0.45 in [15]; 0.0634 in assay [17]. For the same compound, the composite z-score in assay [18] stood at 0.531; in assay [19], 0.316; in [20], 0.095. Further, the z-score in assay [8] is 0.142 (inactive); in assay [12] it was -0.373 (inactive); in assay [13], -0.769 (inactive); in assay [14], -0.491 (inactive); in assay [16] it was 0.441 (inactive).

`CN1C(=O)C2CC=C([C@H]3Oc4ccccc4S(=O)(=O)N4CCC[C@@H]34)CC2C1=O` (stereo not given in full): the composite z-score in [1] is -0.203 and -0.0284; in [2], 0.157 and 0.0061; in assay [3], -0.133 and -0.149; in assay [4], 0.0694 and -0.0366; in assay [5] it was -1.05 and -0.369; in assay [6] it was 0.75 and -0.641. Moreover, the composite z-score was 0.151 and -0.561 in assay [7]; -0.311 and -0.365 in assay [9]; -0.0645 and -0.123 in assay [10]; -0.525 and -1.12 in [11]; -0.781 and -0.674 in assay [15]; -0.163 and -0.0719 in assay [17]. The composite z-score in assay [18] is -0.487 and 0.281; in assay [19], -0.977 and -1.16; in assay [20] it was -0.199 and -0.165. Further, the z-score is 0.74 (inactive) and 1.05 (inactive) in [8]; -0.243 (inactive) and 0.235 (inactive) in assay [12]; 0.0646 (inactive) and 0.0942 (inactive) in assay [13]; 0.579 (inactive) and 0.0211 (inactive) in assay [14]; 0.108 (inactive) and -0.089 (inactive) in [16].

Consider `C=CCN(C(=O)C(c1cccs1)N(C(=O)/C=C\C(=O)O)C(C)(C)CO)c1ccc(OC)cc1` (stereo not given), for which the composite z-score is 0.865 and 0.636 in assay [1]; -0.709 and 0.408 in assay [2]; -0.204 and -0.158 in [3]; -1.37 and -0.882 in [4]; -0.907 and -1.48 in [5]; 1.46 and 1.42 in [6]. Moreover, the composite z-score in [7] is 1.36 and 0.431; in assay [9] it was -0.337 and -0.451; in assay [10], -0.482 and -0.0645; in assay [11], -0.771 and -0.469; in assay [15] it was 2.03 and -0.628; in assay [17], 0.388 and -0.0519. The composite z-score in [18] was -1.23 and -1.8; in assay [19], -1.37 and -0.484; in assay [20] it was -0.24 and -0.151. Further, the z-score in assay [8] is -0.447 (inactive) and 1.44 (inactive); in assay [12], -2.87 (inactive) and -2.15 (inactive); in [13], -2.09 (inactive) and -2.05 (inactive); in assay [14], -2.57 (inactive) and -1.07 (inactive); in assay [16] it was 3.5 (inactive) and 2.82 (inactive).

Turning to `CC(C)=NO[C@@H](C)c1cc(-c2c(C)cc(C)cc2C)no1`, the composite z-score in assay [1] was 1.18; in assay [2] it was -0.146; in assay [3], -0.135; in [4], 0.0794; in assay [5] it was -0.243; in assay [6], -0.0227. In addition, the composite z-score is -0.304 in assay [7]; -0.163 in assay [9]; 0.0854 in [10]; -0.389 in assay [11]; 0.168 in [15]; -0.122 in assay [17]. In addition, the composite z-score is 0.412 in assay [18], -0.434 in assay [19] and -0.101 in assay [20]. Besides, the z-score in assay [8] is 0.122 (inactive); in assay [12] it was -0.166 (inactive); in assay [13] it was -3.55 (inactive); in assay [14], -0.0423 (inactive); in assay [16], -0.272 (inactive).
